Results as given in PubChem BioAssay AID1159577 (Broad Institute, 2015).
The campaign covered roughly 1,300 compounds. About 240 (18%) were called active. Another 8% or so got no clear call; they are omitted. Not all results are given here. Entries with a potency or affinity are not part of this list. A number with no mark means an inactive call. No rule for the calls is given here.

Assay: toxicity to human hepatoma HepG2 cells – cell-based, cherry-picked samples, cytotoxicity control, dose response (AID 1159577);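 also: 0% = neutral control wells and -100% = positive control wells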
Conditions: HepG2 cytotoxicity counterscreen, plate reader; series mostly up to 19.5 µM; activity change, negative = cytotoxicity: at the top concentration

| Compound | activity change, negative = cytotoxicity |
| --- | --- |
| N#C[C@@H]1[C@@H](c2ccccc2C2=CCCC2)[C@H](CO)N1C(=O)C1CC1 | -21.1% [at 18 µM] |
| O=C(Nc1cccc(F)c1)N1CCCCN2[C@@H](CO)[C@H](c3ccc(C#Cc4cccnc4)cc3)[C@@H]2C1 | -13.2% |
| O=C(Nc1cccc(F)c1)N1CCCCN2[C@H](CO)[C@H](c3ccc(C#Cc4ccccc4)cc3)[C@@H]2C1 | 0.219% |
| O=C(Nc1ccccc1)N1CCCCN2[C@@H](CO)[C@H](c3ccc(C#Cc4cccnc4)cc3)[C@@H]2C1 | 16.9% |
| COc1ccc(NC(=O)N2CCCCN3[C@@H](CO)[C@H](c4ccc(C#Cc5ccccn5)cc4)[C@@H]3C2)cc1 | 15.3% |
| O=C(Nc1ccccc1)N1CCCCN2[C@H](CO)[C@H](c3ccc(C#Cc4ccccc4)cc3)[C@@H]2C1 | 15% |
| COc1ccc(NC(=O)N2CCCCN3[C@H](CO)[C@H](c4ccc(C#CCC(C)C)cc4)[C@@H]3C2)cc1 | 11.6% |
| COc1ccc(C#Cc2ccc3c(c2)[C@H]2[C@H](CCN2C(=O)c2ccccn2)[C@@H](CO)N3)cc1 | -7.07% |
| COc1ccc(NC(=O)N2CCC3(CC2)CN(C(=O)C2CCC2)[C@H](CO)c2c3c3ccc(OC)cc3n2C)cc1 | -1.36% |
| C[C@@H]1CN([C@H](C)CO)C(=O)c2c(c3ccccc3n2C)-c2ccccc2CO[C@H]1CN(C)S(=O)(=O)c1ccc(C(F)(F)F)cc1 | 18% |
| C[C@@H]1CN([C@@H](C)CO)C(=O)c2c(c3ccccc3n2C)-c2ccccc2CO[C@H]1CN(C)C(=O)Cc1ccccc1 | -7.33% |
| CCC(=O)N1CC2(C1)[C@@H](c1ccc(-c3cccc(OC)c3)cc1)[C@@H](CO)N2C(C)=O | -16.1% |
| CO[C@H]1CN(C)C(=O)c2cc(NC(=O)C3CC3)ccc2OC[C@H](C)N(Cc2cc(F)ccc2F)C[C@@H]1C | 32% |
| COc1ccc(S(=O)(=O)Nc2ccc3c(c2)CC(=O)N([C@@H](C)CO)C[C@H](C)[C@H](CN(C)S(=O)(=O)c2ccc(C)cc2)O3)cc1 | 7.4% |
| Cc1ccc(S(=O)(=O)N(C)C[C@H]2OCc3ccccc3-c3c(n(C)c4ccccc34)C(=O)N([C@@H](C)CO)C[C@H]2C)cc1 | -5.12% [at 21 µM] |
| COc1ccc(NC(=O)N2CCCCN3[C@H](CO)[C@H](c4ccc(C#Cc5ccccc5)cc4)[C@@H]3C2)cc1 | -6.2% |

| Compound | activity change, negative = cytotoxicity |
| --- | --- |
| COc1ccc(C#Cc2ccc([C@H]3[C@H]4CN(C(=O)Nc5ccccc5)CCCCN4[C@H]3CO)cc2)cc1 | 0.362% |
| COc1ccc(NC(=O)Nc2ccc3c(c2)[C@H]2C[C@H](CC(=O)N4CCc5ccccc5C4)O[C@H](CO)[C@H]2O3)cc1 | 17.4% |
| COc1ccccc1-c1cccc(-c2nc(C(=O)Nc3nccs3)cc3c2[C@H](CCO)N(C(=O)CC2CC2)C3)c1 | 30.2% |
| CO[C@H]1CN(C)C(=O)c2cc(NS(=O)(=O)c3ccccc3C)ccc2OC[C@H](C)N(C)C[C@H]1C | -7.94% |
| CC(C)(O)C#Cc1ccc([C@H]2[C@H](CO)N3CCCCN(C(=O)c4ccc(F)cc4)C[C@@H]23)cc1 | 21.6% |
| COc1ccc2c3c(n(C)c2c1)[C@H](CO)N(CC1CC1)CC31CN(C(=O)c2ccc3c(c2)OCO3)C1 | 1.85% |
| CO[C@@H]1CN(C)C(=O)c2ccc(NC(=O)C3CCC3)cc2OC[C@@H](C)N(CC2CCCCC2)C[C@H]1C | -6.63% |
| CO[C@@H]1CN(C)C(=O)c2cc(NC(=O)c3ccccc3F)ccc2OC[C@H](C)N(C(=O)c2ccccc2F)C[C@@H]1C | 14.7% |
| C[C@H](CO)N1C[C@H](C)[C@@H](CN(C)C(=O)Nc2cccc3ccccc23)Oc2ccc(NC(=O)Cc3cn(C)c4ccccc34)cc2C1=O | -4.27% |
| C[C@H](CO)N1C[C@H](C)[C@@H](CN(C)S(=O)(=O)c2ccc(C(F)(F)F)cc2)OCc2ccccc2-c2c(n(C)c3ccccc23)C1=O | 0.059% [at 21 µM] |
| N#C[C@@H]1[C@H](c2ccccc2-c2cccc(F)c2)[C@@H](CO)N1C(=O)C1CCCC1 | 17.6% |
| CC(C)(C)[S@@](=O)N1Cc2cc(C(=O)N[C@@H]3CCN(Cc4ccccc4)C3)nc(-c3cccc(-c4cccnc4)c3)c2[C@H]1CCO | 22.2% |
| COCc1cn([C@@H]2C[C@@H]3O[C@H](CO)CC[C@@H]3O[C@@H]2CCc2ccc(-c3ccc(OC)cc3)cc2)nn1 | -7.81% |
| CCCNC(=O)Nc1ccc2c(c1)C(=O)N(C)C[C@@H](OC)[C@H](C)CN(C(=O)C1CCOCC1)[C@@H](C)CO2 | 14.2% |
| COc1ccc(NC(=O)N(C)C[C@@H]2Oc3cc(-c4ccc(C)cc4)ccc3S(=O)(=O)N([C@H](C)CO)C[C@@H]2C)cc1 | -9.12% |
| C[C@H]1CN([C@@H](C)CO)S(=O)(=O)c2ccc(C#Cc3ccccc3)cc2O[C@@H]1CN(C)S(=O)(=O)c1cn(C)cn1 | -20.3% |
